This is part of a sample that, as a whole, favours compounds with a hit. Of some 83,000 tested, about 20% had one in any assay.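 Interpretation: 100, growth as untreated; towards 0, rising growth inhibition; 0, no net growth; 0 to -100, cell death. Compounds scoring below 10 were considered active.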 A number with no mark means an inactive call. Calls of active or inactive are those of the source.
Legend:
Experiment in all cases: NCI-60 one-dose screen, 48 h (100 = growth as untreated, 0 = no growth, -100 = all killed)
Conditions in all cases: 10 µM
SK-MEL-2 melanoma = test system: SK-MEL-2 melanoma
EKVX NSCLC = test system: EKVX NSCLC
SN12C renal = test system: SN12C renal
UO-31 renal = test system: UO-31 renal
TK-10 renal = test system: TK-10 renal
ACHN renal = test system: ACHN renal
CAKI-1 renal = test system: CAKI-1 renal
A498 renal = test system: A498 renal
CCRF-CEM leukemia = test system: CCRF-CEM leukemia
RPMI-8226 leukemia = test system: RPMI-8226 leukemia
OVCAR-8 ovarian = test system: OVCAR-8 ovarian
OVCAR-5 ovarian = test system: OVCAR-5 ovarian
OVCAR-4 ovarian = test system: OVCAR-4 ovarian
SK-OV-3 ovarian = test system: SK-OV-3 ovarian
IGROV1 ovarian = test system: IGROV1 ovarian
OVCAR-3 ovarian = test system: OVCAR-3 ovarian
HS 578T breast = test system: HS 578T breast
NCI/ADR-RES ovarian = test system: NCI/ADR-RES ovarian
SR leukemia = test system: SR leukemia

| SMILES | growth (SK-MEL-2 melanoma) | growth (EKVX NSCLC) | growth (SN12C renal) | growth (UO-31 renal) | growth (TK-10 renal) | growth (ACHN renal) | growth (CAKI-1 renal) | growth (A498 renal) | growth (CCRF-CEM leukemia) | growth (RPMI-8226 leukemia) | growth (OVCAR-8 ovarian) | growth (OVCAR-5 ovarian) | growth (OVCAR-4 ovarian) | growth (SK-OV-3 ovarian) | growth (IGROV1 ovarian) | growth (OVCAR-3 ovarian) | growth (HS 578T breast) | growth (NCI/ADR-RES ovarian) | growth (SR leukemia) |
| --- | --- | --- | --- | --- | --- | --- | --- | --- | --- | --- | --- | --- | --- | --- | --- | --- | --- | --- | --- |
| O=C1CCC(N2Cc3c(C#CCCCNC(=O)c4ccc(NC(=O)[C@@H]5NC6(CCCCC6)[C@@]6(C(=O)Nc7cc(Cl)ccc76)[C@H]5c5cccc(Cl)c5F)cc4)cccc3C2=O)C(=O)N1 (some centres not stated) | 76.4% | 51.6% | 74.3% | 30.3% | 79.8% | 26.2% | 36.1% | 94.9% | 47.9% | 43.7% | 69% | 76.6% | 56.5% | 74.2% | 11.7% | 72.3% | 46.2% | 85.7% | – |
| CNC(=O)c1cc(-c2ccc(NC(=O)Nc3ccc(C)cc3)cc2)nc2cccnc12 | 103% | 99.4% | 101% | 63.9% | 108% | 92.3% | 92.8% | 95.4% | 93.5% | 88.8% | 97.8% | 105% | 108% | 91.1% | 92.8% | 105% | 106% | – | – |
| Cc1ccc(-c2nc3ccc(C(=O)N=Nc4c(O)[nH]c5ccc(Br)cc45)cc3[nH]2)cc1 | 113% | 94.9% | 95.3% | 80.3% | 114% | 101% | 92.7% | 137% | 34.7% | 49.6% | 39.9% | 62.8% | 45.7% | 96.1% | 87.4% | 49.4% | 94.1% | 99.7% | – |
| Cc1cc2nc3c4ccccc4n(CCO)c3nc2cc1C | 101% | 84.5% | 43.5% | 28.6% | 165% | -6.25% (active) | 55.4% | 61.6% | 71.6% | 93% | – | 103% | -43.7% (active) | 81.7% | 58.4% | 78.7% | 48.3% | 62.3% | 27.2% |
| CN1CCN(c2ccc(Nc3nc(NCCNC(=O)c4ccc(C(F)(F)F)cc4)c4sccc4n3)cc2)CC1 | -41.9% (active) | 59.7% | 73.6% | 4.76% (active) | 12% | 10.7% | 22.5% | 69% | -31.1% (active) | -40.1% (active) | 21% | 42.3% | -33.2% (active) | 77% | 65% | 27.8% | -8.08% (active) | – | – |
| Cc1ccc(NC(=O)NCn2c(=O)[nH]c3ccccc3c2=O)cc1 | 93.1% | 87.6% | 68.6% | 44.5% | 72.5% | 35% | 61.4% | 90.4% | 97.5% | 92.7% | 39.9% | 94.2% | 50.8% | 57.8% | 76.6% | 87.6% | 55.3% | 70.7% | – |
| CN1CCN(c2ccc(Nc3nc(N4CCN(S(=O)(=O)c5ccc(F)cc5)CC4)c4sccc4n3)cc2)CC1 | -72.7% (active) | -89.5% (active) | -86.4% (active) | -87.1% (active) | -77.9% (active) | -100% (active) | -96.3% (active) | -94.3% (active) | -1.97% (active) | -24.2% (active) | -85% (active) | -96.8% (active) | -89.3% (active) | -87.2% (active) | -86.4% (active) | -79% (active) | -47.7% (active) | – | – |
| Cc1ccc(-c2nc3ccc(C(=O)N=Nc4c(O)[nH]c5ccc([N+](=O)[O-])cc45)cc3[nH]2)cc1 | 101% | 101% | 48.8% | 81.7% | 107% | 97% | 95.9% | 116% | 61.2% | 104% | 75.3% | 101% | 55.2% | 78.9% | 89.2% | 21.9% | 74.6% | 103% | – |
| O=C(CSc1nnc(-c2c[nH]c3ccccc23)n1-c1ccccc1)Nc1ccc(C(=O)/C=C/c2cccc([N+](=O)[O-])c2)cc1 | 101% | 83.9% | 104% | 42.9% | 115% | 74.3% | 83.7% | 95.7% | 96.1% | 13.9% | 97.2% | – | 84.2% | 106% | 82.9% | 103% | 74% | 96.3% | 75.2% |
| O=C(CSc1nnc(-c2c[nH]c3ccccc23)n1-c1ccccc1)c1ccc(Cl)cc1 | 33.7% | 25.6% | 64.6% | 54.8% | 84% | 57.5% | 64.5% | 57.3% | 92.7% | 83.2% | 24.5% | 90.7% | 14.9% | 72.1% | 51.4% | 73.9% | 33.2% | 5.85% (active) | – |
| O=C(Nc1ccc(OCC(=O)c2ccccc2)cc1)Nc1ccc(Cl)c(C(F)(F)F)c1 | -53.7% (active) | 17.2% | 24.9% | 17.6% | 49.2% | 18.1% | 20.2% | 17.1% | 9.86% (active) | 7.07% (active) | 29.8% | 35.8% | 22.9% | 16.4% | 28.9% | 23.8% | 9.19% (active) | – | – |
| CC1(C)CC[C@]2(C(=O)N3CCOCC3)CC[C@]3(C)C(=CC[C@@H]4[C@@]5(C)CC[C@H](NCO)C(C)(C)[C@@H]5CC[C@]43C)[C@H]2C1 | -82% (active) | -87.8% (active) | -91% (active) | -100% (active) | -82% (active) | -100% (active) | -96.2% (active) | -91.5% (active) | -33.8% (active) | -38.5% (active) | -73.5% (active) | -99.9% (active) | -89.5% (active) | -86.4% (active) | -85.6% (active) | -82.7% (active) | -68.2% (active) | -73.1% (active) | – |
| O=c1[nH]c2ccc(Cl)cc2cc1CSc1ccc(Nc2nccc(-c3ccc4ccccc4c3)n2)cc1 | 97.2% | 83.6% | 62.6% | 96.2% | 79.8% | 100% | 97.1% | 119% | 80% | 69.1% | – | 95% | -25.7% (active) | 126% | 99.4% | -1.45% (active) | 66.2% | 59.8% | 88% |
| Cc1ccc(/C=C(\C#N)n2nnc3c(F)cccc32)cc1 | 16.5% | 28.8% | 4.19% (active) | 15.2% | 0.416% (active) | 19.7% | 21.8% | 71.8% | 10.1% | 6.26% (active) | -70.7% (active) | -7.34% (active) | 51.2% | 29.5% | 8.21% (active) | 0.864% (active) | 29.2% | 12.9% | – |
| CCCS(=O)(=O)c1oc(-c2ccc(F)cc2)nc1S(=O)(=O)c1ccc(F)cc1 | 36.7% | 82.8% | -85.4% (active) | -100% (active) | -97.2% (active) | -100% (active) | -92.2% (active) | 113% | -51.3% (active) | -46.6% (active) | -69.3% (active) | -68.3% (active) | -90.7% (active) | 83.3% | 74.9% | -96% (active) | 56.8% | -52.2% (active) | – |
| c1ccc(C(=C(c2ccc(OCCN3CCCCC3)cc2)c2ccc(OCCN3CCCCC3)cc2)C2CCCC2)cc1 | -90.2% (active) | 21.4% | -8.67% (active) | 89.5% | 16.6% | 80.3% | 76.1% | 102% | -60.4% (active) | -51.4% (active) | -48.8% (active) | -22.5% (active) | 1.48% (active) | -45.3% (active) | -85.8% (active) | -92.9% (active) | -9.63% (active) | 101% | – |
| CCC(C)S(=O)(=O)c1oc(-c2ccc(C)cc2)nc1S(=O)(=O)c1ccccc1 (configuration not stated) | -94.9% (active) | -61% (active) | -85.6% (active) | -100% (active) | -99.5% (active) | -100% (active) | -100% (active) | 109% | -46% (active) | -44.5% (active) | -65.8% (active) | -91.3% (active) | -83.7% (active) | 65.5% | -92.9% (active) | -81.1% (active) | -12.1% (active) | -55.2% (active) | – |

From PubChem BioAssay (NCI)
